# Measured values: paper PMC5540273 (PLoS ONE, 2017)
# Tested on: ULK1
# Conditions: concentration: 1 μM, replicates: in singlicate; n = 1
# 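Also: KINOMEscan kinase panel screen.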
row,Compound,%Inh [%]
1,CC(C)(C)n1cnc2c(N)ncnc21 [SKF-97359],0
2,Cc1cccc(Cn2ccn3c(=O)cc(N4CCOCC4)nc23)c1 [GSK2297542],2
3,c1ccc(-c2cc(-c3c[nH]nc3-c3ccccn3)ccn2)cc1 [GW576604],0
4,O=C(Nc1cccc(-c2nn3ncccc3c2-c2ccnc(Nc3cccc(C(F)(F)F)c3)n2)c1)c1c(F)cccc1F [GSK299495],0
5,COc1cc2c(cc1OC[C@@H](O)CO)ncc1c3ccc(C#N)cc3[nH]c21,71
6,N#Cc1ccc(-c2cc(-c3c[nH]nc3-c3ccccn3)ccn2)cc1 [GW693028],6
7,Fc1ccc(-c2ncn(CCCN3CCOCC3)c2-c2ccccn2)cc1 [SB-211742],0
8,COc1ccc(Nc2nccc(N3CCC(NC(=O)Nc4cccc(C(C)=O)c4)C3)n2)cc1 (stereo not drawn) [GSK1379731],18
9,Cn1cc(-c2ccc3c(c2)CCN3C(=O)Cc2ccccc2Cl)c2c(N)ncnc21 [GSK2608885],6
10,CNc1ncnc2[nH]ncc12 [SKF-18355],11
11,Cc1cccc(-c2nc(Nc3ccc4ncsc4c3)c3ccccc3n2)n1 [GW867588],4
12,[2H]C([2H])(c1cccc(C(F)(F)F)c1C)n1ccn2c(=O)nc(N3CCOCC3)cc12 [GSK2336394],0
13,Cc1c2ccc(N(C)c3ccnc(Nc4cccc(S(N)(=O)=O)c4)n3)cc2nn1Cc1ccccc1.Cl.Cl [GW787226],3
14,O=C(c1ccc(-c2cc(-c3c[nH]nc3-c3ccccn3)ccn2)cc1)N1CCOCC1 [GW812171],14
15,CCn1cnc2c(N)ncnc21 [GW345098],0
16,Cl.Nc1ncnc2occ(-c3ccc(NC(=O)Nc4cc(C(F)(F)F)ccc4F)cc3)c12 [SB-707548],0
17,CC(=O)Nc1ccc(COc2ccc(Nc3ccnc4cc(-c5ccccn5)ccc34)cc2)cc1.Cl [GW440148],0
18,Cc1nnc(-c2ccc3occ(-c4ccc(C(C)O)cc4)c3c2)o1 (stereo not drawn),1

row,Compound,%Inh [%]
1,Cc1nnc(-c2ccc3ncc(-c4ccc(S(C)=O)cc4)n3c2)o1 (stereo not drawn),2
2,c1ccc(-c2n[nH]cc2-c2ccnc3ccccc23)nc1 [GW271431],0
3,CCCCCc1nc2c(N)ncnc2n1CCCCC [SKF-97255],12
4,CN1c2ccc(CNc3ccc(F)cc3)cc2-c2c(cnn2C)S1(=O)=O,0
5,NCC(NC(=O)c1cc(-c2cn[nH]c2)c(-c2ccnc3[nH]ccc23)s1)c1ccccc1.O=C(O)C(F)(F)F.O=C(O)C(F)(F)F (stereo not drawn) [GSK1325775],18
6,O=C(Nc1n[nH]c2cc(-c3cccc(F)c3)ccc12)C1CC1 [SB-735464],2
7,COc1ccc(COc2cc(-n3cnc4ccccc43)sc2C(N)=O)cc1 [GSK1024304],15
8,CN(C(=O)c1ccc(-c2cc(-c3c[nH]nc3-c3ccccn3)ccn2)cc1)C1CCOCC1 [GW810083],5
9,O=c1cc(N2CCOCC2)nc2n(Cc3cccc(Cl)c3Cl)c(C3CC3)nn12 [GSK2358994],0
10,COc1cc2ncn(-c3cc(OCc4sccc4Cl)c(C(N)=O)s3)c2cc1OC [GSK448459],17
11,CCc1ccnc(/C=C/c2n[nH]c3cc(Sc4ccccc4C(=O)NC)ccc23)c1,3
12,CSc1ccc(-c2cc3ncnc(SCC(=O)O)c3s2)cc1,0
13,COc1ccc(Nc2nccc(N3CCC(NC(=O)Nc4cc(C)ccc4C)C3)n2)cc1 (stereo not drawn) [GSK1379741],15
14,Cc1c(Cn2c(C)nn3c(=O)cc(N4CCOC(C)C4)nc23)cccc1C(F)(F)F (stereo not drawn) [GSK2344444],34
15,O=C1NC(=O)C(N2CCc3ccccc32)=C1c1cccc(Cl)c1 [SB-408010],0
16,Cn1ccc2ncnc(Oc3ccc(NC(=O)Nc4ccncc4)c(Cl)c3)c21,0
17,O=C(NOCC1CC1)c1ccc(F)c(F)c1Nc1ccc(I)cc1Cl,0
18,Cc1ccc(NC(=O)c2ccnc(N3CCN(C)CC3)c2)cc1-c1ccc(C(=O)NCC2CC2)cc1 [GW775604],0
